{"source": "PubChem BioAssay (EPA / NIEHS)", "key": {"[1]": {"biological_target": "human CYP2C9, CYP2C9 (gene 1559) (UniProt P11712)", "sequence (P11712 whole entry, looked up)": "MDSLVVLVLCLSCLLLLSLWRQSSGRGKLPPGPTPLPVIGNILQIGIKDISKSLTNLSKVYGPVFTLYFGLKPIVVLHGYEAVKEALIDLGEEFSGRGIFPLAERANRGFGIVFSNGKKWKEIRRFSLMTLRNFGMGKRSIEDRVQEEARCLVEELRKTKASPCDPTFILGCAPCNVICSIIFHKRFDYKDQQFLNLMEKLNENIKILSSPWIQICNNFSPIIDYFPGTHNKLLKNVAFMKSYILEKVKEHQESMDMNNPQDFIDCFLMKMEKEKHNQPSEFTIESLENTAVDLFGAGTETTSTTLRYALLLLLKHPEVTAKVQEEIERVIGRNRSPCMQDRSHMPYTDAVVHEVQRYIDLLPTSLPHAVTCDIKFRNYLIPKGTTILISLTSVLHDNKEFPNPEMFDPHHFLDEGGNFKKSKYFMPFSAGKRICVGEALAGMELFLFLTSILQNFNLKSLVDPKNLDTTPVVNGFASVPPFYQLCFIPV", "assay": "NVS_ADME_hCYP2C9: NovaScreen (NVS) CYP450-related Enzyme Activity (ADME) Assay for human CYP2C9 (AID 2283108)", "outline": "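Cell-free assay of recombinant human CYP2C9 produced in Sf9 cells, with enzyme activity read by fluorescence intensity 0.75 h after compound addition. Loss of signal versus an acetonitrile negative control indicates inhibition. Primary screen used 10 uM in duplicate; actives were retested in concentration series.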"}, "[2]": {"biological_target": "Cytochrome P450 2C19 (Homo sapiens) (UniProt P33261)", "assay": "NVS_ADME_hCYP2C19: NovaScreen (NVS) CYP450-related Enzyme Activity (ADME) Assay for human CYP2C19 (AID 2283113);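 also: potency for inhibition seen as loss of fluorescent signal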", "outline": "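Cell-free assay of recombinant human CYP2C19 expressed in insect cells, with a fluorogenic substrate; fluorescence intensity read 1 hour after dosing. Loss of signal relative to acetonitrile negative control indicates inhibition. Primary screen at 10 uM in duplicate, then concentration series.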"}, "[3]": {"biological_target": "rat CYP2A1, Cyp2a1 (gene 24894) (UniProt P11711)", "sequence (P11711 whole entry, looked up)": "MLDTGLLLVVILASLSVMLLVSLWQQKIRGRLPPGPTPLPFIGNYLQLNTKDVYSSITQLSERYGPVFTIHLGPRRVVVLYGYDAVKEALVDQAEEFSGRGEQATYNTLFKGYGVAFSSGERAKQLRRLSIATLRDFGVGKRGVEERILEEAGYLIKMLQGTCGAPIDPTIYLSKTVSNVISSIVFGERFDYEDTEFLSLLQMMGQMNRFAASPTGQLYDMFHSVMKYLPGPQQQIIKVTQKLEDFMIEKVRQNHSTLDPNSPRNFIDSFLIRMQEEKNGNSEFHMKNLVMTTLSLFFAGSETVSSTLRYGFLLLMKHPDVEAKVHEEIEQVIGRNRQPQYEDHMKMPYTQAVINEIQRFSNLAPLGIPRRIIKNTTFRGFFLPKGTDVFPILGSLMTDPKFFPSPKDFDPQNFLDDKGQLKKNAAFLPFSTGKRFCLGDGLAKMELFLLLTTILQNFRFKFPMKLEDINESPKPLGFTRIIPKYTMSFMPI", "assay": "NVS_ADME_rCYP2A1: NovaScreen (NVS) CYP450-related Enzyme Activity (ADME) Assay for rat CYP2A1 (AID 2283114; active = hit-call score of the fitted dose curve at least 0.9, where 1 is the maximum; inactive = score below 0.9)", "outline": "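Recombinant rat CYP2A1, cell-free, fluorogenic substrate turnover read by fluorescence intensity 0.75 h after dosing. Primary screen at 10 uM in duplicate; actives rerun as concentration-response up to 20 uM; loss of signal versus acetonitrile control.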"}, "[4]": {"biological_target": "human Beta-secretase (BACE), BACE1 (gene 23621) (UniProt P56817)", "sequence (P56817 whole entry, looked up)": "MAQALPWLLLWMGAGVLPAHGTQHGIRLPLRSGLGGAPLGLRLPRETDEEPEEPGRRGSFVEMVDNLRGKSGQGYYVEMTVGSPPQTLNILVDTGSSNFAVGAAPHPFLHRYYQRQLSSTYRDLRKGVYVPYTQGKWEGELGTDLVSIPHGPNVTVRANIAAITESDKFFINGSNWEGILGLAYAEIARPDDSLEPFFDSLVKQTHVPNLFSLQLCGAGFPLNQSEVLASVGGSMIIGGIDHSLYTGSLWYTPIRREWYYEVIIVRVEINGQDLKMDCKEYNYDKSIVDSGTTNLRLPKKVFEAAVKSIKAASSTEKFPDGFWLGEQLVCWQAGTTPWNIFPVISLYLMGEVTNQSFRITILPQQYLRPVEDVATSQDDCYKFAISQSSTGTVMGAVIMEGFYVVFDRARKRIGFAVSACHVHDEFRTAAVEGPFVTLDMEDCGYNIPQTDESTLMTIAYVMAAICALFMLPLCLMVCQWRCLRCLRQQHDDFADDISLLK", "assay": "NVS_ENZ_hBACE: NovaScreen (NVS) Enzymatic Assay for human Beta-secretase (BACE) (AID 2283140);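 also: hits are inhibitors that reduce fluorescent substrate signal versus DMSO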", "outline": "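Cell-free assay of recombinant Sf9-expressed human BACE with fluorescent substrate, read by fluorescence intensity after 1 h. Primary screen in duplicate at 25 uM; actives then run in concentration series; loss of signal relative to DMSO.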"}, "[5]": {"biological_target": "rat CYP2C11, Cyp2c11 (gene 29277) (UniProt P08683)", "sequence (P08683 whole entry, looked up)": "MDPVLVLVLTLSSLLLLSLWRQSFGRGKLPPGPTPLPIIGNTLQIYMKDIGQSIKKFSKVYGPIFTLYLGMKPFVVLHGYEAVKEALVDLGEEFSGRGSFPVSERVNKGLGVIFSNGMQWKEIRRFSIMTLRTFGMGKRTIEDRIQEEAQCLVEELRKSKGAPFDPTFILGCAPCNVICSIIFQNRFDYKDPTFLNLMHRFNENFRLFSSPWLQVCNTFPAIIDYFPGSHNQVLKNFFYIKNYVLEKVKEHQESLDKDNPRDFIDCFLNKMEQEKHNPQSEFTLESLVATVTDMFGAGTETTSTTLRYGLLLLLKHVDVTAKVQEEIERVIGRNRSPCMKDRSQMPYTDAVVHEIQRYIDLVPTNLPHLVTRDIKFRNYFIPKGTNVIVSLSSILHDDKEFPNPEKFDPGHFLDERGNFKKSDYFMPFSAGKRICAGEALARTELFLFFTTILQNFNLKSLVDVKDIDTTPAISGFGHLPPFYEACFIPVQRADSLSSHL", "assay": "NVS_ADME_rCYP2C11: NovaScreen (NVS) CYP450-related Enzyme Activity (ADME) Assay for rat CYP2C11 (AID 2283118)", "outline": "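Cell-free recombinant rat enzyme with fluorescent substrate; readout 0.33 h after dosing, loss of signal versus acetonitrile control. Initial duplicate single-point at 10 uM; actives rerun in concentration series.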"}, "rat CYP3A1, gene 25642": {"tested_on": "rat CYP3A1, gene 25642", "assay": "NVS_ADME_rCYP3A1: NovaScreen (NVS) CYP450-related Enzyme Activity (ADME) Assay for rat CYP3A1 (AID 2283126)", "outline": "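Cell-free recombinant CYP assay with fluorescent substrate, read 0.5 h after dosing. Screened at 10 uM in duplicate, hits at up to 20 uM in concentration-response; loss of signal versus acetonitrile baseline.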"}, "[6]": {"biological_target": "rat CYP3A2, Cyp3a2 (gene 266682) (UniProt P05183)", "sequence (P05183 whole entry, looked up)": "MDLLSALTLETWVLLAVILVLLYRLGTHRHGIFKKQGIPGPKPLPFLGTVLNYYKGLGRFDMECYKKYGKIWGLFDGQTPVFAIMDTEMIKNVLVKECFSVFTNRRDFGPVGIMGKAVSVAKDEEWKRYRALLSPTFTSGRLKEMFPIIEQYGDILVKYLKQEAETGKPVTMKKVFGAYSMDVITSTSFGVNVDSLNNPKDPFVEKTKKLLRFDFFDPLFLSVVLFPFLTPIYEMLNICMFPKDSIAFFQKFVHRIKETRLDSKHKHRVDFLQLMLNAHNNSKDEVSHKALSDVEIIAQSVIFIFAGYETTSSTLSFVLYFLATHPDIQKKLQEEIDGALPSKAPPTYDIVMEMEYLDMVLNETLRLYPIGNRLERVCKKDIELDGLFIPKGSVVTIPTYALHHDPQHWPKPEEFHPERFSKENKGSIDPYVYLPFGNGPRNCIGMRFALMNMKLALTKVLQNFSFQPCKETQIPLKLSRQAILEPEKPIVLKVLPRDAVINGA", "assay": "NVS_ADME_rCYP3A2: NovaScreen (NVS) CYP450-related Enzyme Activity (ADME) Assay for rat CYP3A2 (AID 2283128)", "outline": "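Cell-free rat CYP3A2 enzyme assay with fluorescent substrate, read 0.5 h after dosing. Primary duplicate screen at 10 uM; actives run in concentration-response up to 20 uM, relative to acetonitrile baseline.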"}, "[7]": {"biological_target": "human Casein Kinase 2- alpha 2 beta 2 (CK2a2b2), CSNK2A1 (gene 1457) (UniProt P68400)", "assay": "NVS_ENZ_hCK2a2b2: NovaScreen (NVS) Enzymatic Assay for human Casein Kinase 2- alpha 2 beta 2 (CK2a2b2) (AID 2283147)", "outline": "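Cell-free recombinant CK2 α2β2 holoenzyme with a fluorescent peptide substrate; product separated by electrophoretic mobility shift and read 1 h after dosing. Single-point screen at 25 uM in duplicate; actives were followed with concentration-response up to 50 uM versus DMSO.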"}, "[8]": {"biological_target": "Cytochrome P450 3A4 (Homo sapiens) (UniProt P08684)", "sequence (P08684 whole entry, looked up)": "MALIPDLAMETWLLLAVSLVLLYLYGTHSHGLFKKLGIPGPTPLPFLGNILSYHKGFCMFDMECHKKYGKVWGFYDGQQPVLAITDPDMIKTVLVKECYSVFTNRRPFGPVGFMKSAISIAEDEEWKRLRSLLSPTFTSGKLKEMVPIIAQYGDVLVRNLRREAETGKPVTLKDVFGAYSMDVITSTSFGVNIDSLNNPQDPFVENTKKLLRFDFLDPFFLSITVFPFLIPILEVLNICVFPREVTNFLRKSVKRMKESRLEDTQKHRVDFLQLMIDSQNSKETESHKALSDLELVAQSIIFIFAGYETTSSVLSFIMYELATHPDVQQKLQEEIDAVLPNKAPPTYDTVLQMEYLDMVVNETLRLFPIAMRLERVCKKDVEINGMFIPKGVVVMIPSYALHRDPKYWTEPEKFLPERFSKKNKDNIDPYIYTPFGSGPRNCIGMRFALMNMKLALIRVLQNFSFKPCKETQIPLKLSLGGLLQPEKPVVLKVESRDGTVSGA", "assay": "NVS_ADME_hCYP3A4: NovaScreen (NVS) CYP450-related Enzyme Activity (ADME) Assay for human CYP3A4 (AID 2283110)", "outline": "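Cell-free assay using insect-cell-expressed human CYP3A4 with a fluorogenic substrate; fluorescence intensity was read 0.33 hour after dosing. Loss of signal relative to acetonitrile vehicle indicated inhibition. Primary single-concentration screen at 10 uM, in duplicate, then concentration series.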"}, "[9]": {"biological_target": "rat CYP2C13, Cyp2c13 (gene 171521) (UniProt P20814)", "sequence (P20814 whole entry, looked up)": "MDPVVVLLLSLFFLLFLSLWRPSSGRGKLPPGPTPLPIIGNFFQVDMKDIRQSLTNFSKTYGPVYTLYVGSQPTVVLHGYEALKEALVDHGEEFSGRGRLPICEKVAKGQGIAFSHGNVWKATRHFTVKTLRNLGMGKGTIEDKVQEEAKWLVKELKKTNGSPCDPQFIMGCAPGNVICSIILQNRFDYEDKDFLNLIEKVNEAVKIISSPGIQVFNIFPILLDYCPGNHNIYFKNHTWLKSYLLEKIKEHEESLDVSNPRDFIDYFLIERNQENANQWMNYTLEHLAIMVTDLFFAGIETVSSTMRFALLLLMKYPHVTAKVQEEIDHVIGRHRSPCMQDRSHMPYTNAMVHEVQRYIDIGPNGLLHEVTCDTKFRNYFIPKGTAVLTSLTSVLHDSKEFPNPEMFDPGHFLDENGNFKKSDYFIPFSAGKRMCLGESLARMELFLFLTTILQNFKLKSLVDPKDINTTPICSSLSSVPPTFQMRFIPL", "assay": "NVS_ADME_rCYP2C13: NovaScreen (NVS) CYP450-related Enzyme Activity (ADME) Assay for rat CYP2C13 (AID 2283121)", "outline": "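Recombinant rat CYP2C13 with fluorogenic substrate, 0.75 h cell-free incubation; primary screen in duplicate at 10 uM, actives followed in concentration series. Fluorescence loss relative to acetonitrile control indicates inhibition.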"}, "[10]": {"biological_target": "human Caspase 8 (CASP8), CASP8 (gene 841) (UniProt Q14790)", "sequence (Q14790 whole entry, looked up)": "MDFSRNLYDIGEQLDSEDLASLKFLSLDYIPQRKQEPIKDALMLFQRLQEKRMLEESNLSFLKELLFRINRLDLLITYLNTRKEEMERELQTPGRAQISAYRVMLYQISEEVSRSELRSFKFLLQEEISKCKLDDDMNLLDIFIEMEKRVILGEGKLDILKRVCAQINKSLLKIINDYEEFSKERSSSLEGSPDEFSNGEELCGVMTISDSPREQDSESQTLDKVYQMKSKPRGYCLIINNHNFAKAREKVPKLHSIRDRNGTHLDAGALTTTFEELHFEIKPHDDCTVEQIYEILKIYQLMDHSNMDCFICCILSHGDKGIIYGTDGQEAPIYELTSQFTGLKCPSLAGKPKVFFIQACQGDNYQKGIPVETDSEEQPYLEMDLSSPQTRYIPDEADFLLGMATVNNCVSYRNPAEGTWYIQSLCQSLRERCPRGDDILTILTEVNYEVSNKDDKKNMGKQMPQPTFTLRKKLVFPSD", "assay": "NVS_ENZ_hCASP8: NovaScreen (NVS) Enzymatic Assay for human Caspase 8 (CASP8) (AID 2283146)", "outline": "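E. coli-expressed enzyme was used in a cell-free fluorogenic substrate assay read 1 h after dosing. Loss of signal was scored relative to DMSO, and the primary screen was run in duplicate at 25 uM.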"}, "[11]": {"biological_target": "human AKT serine/threonine Kinase 1 (AKT1), AKT1 (gene 207) (UniProt P31749)", "sequence (P31749 whole entry, looked up)": "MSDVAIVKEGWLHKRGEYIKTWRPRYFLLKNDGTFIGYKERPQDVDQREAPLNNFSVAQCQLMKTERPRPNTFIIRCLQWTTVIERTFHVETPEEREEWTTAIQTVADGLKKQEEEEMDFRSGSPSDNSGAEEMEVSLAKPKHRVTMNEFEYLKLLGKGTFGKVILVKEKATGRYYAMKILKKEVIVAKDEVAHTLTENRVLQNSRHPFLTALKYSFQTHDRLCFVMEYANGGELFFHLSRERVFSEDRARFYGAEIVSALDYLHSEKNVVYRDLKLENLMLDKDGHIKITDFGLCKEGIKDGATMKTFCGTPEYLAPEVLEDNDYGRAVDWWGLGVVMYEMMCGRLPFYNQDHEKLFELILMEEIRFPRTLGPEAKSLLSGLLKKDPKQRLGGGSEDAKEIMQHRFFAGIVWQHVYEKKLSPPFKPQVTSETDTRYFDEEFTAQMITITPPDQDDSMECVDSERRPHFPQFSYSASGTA", "assay": "NVS_ENZ_hAKT1: NovaScreen (NVS) Enzymatic Assay for human AKT serine/threonine Kinase 1 (AKT1) (AID 2283138)", "outline": "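Recombinant human AKT1 with a specific substrate, product separated by electrophoretic mobility shift, read after 1 h. Compounds at 25 uM in duplicate, then concentration-response up to 50 uM for hits; inhibition relative to DMSO.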"}, "Caspase-3 (Homo sapiens)": {"biological_target": "Caspase-3 (Homo sapiens) (UniProt P42574)", "sequence (P42574 whole entry, looked up)": "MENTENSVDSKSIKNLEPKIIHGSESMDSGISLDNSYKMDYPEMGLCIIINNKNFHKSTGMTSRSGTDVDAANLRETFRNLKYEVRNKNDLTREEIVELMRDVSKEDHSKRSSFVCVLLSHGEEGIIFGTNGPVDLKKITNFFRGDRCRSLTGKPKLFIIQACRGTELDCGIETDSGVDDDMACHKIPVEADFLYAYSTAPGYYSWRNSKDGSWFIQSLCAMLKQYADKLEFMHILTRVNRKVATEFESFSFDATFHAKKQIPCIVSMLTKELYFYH", "assay": "NVS_ENZ_hCASP3: NovaScreen (NVS) Enzymatic Assay for human Caspase 3 (CASP3) (AID 2283139)", "outline": "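Recombinant human caspase-3 from E. coli with a fluorogenic substrate, read by fluorescence 1 h after dosing. Primary screen in duplicate at 25 uM. Actives (for example ≥30% inhibition) rerun as concentration-response up to 50 uM.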"}, "[12]": {"biological_target": "human AKT serine/threonine Kinase 2 (AKT2), AKT2 (gene 208) (UniProt P31751)", "assay": "NVS_ENZ_hAKT2: NovaScreen (NVS) Enzymatic Assay for human AKT serine/threonine Kinase 2 (AKT2) (AID 2283141)", "outline": "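Cell-free fluorescence/electrophoretic mobility shift readout of recombinant human AKT2 activity, 1 h after chemical dosing. Duplicate primary screen at 25 uM, then singleton concentration-response up to 50 uM; loss of signal versus DMSO baseline.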"}}, "note": "Where “and” joins values, the source holds several entries; their conditions need not be identical. Identical values can stand only once. Inconclusive results are not listed. Calls of active or inactive are those of the source. The calls were made as follows, unless noted: active = hit-call score of the fitted dose curve at least 0.9, where 1 is the maximum; inconclusive = response in the unintended direction; inactive = score below 0.9.", "data": [{"smiles": "CCCCCOC(=O)COc1cc(N2C(=O)C3=C(CCCC3)C2=O)c(F)cc1Cl", "values": [{"measurement": "outcome", "setting": "[1]", "value": "inactive"}, {"measurement": "AC50", "setting": "[2]", "value": "4.42 µM (active)"}, {"measurement": "outcome", "setting": "[3]", "value": "inactive"}, {"measurement": "AC50", "setting": "[4]", "value": "3.5 µM (active)"}]}, {"smiles": "N#CSCSc1nc2ccccc2s1", "values": [{"measurement": "AC50", "setting": "[1]", "value": "1.77 µM (active) and 5.62 µM (active)"}, {"measurement": "AC50", "setting": "[2]", "value": "4.76 µM (active)"}, {"measurement": "AC50", "setting": "[5]", "value": "9.17 µM (active)"}, {"measurement": "AC50", "setting": "rat CYP3A1, gene 25642", "value": "10.1 µM (active)"}, {"measurement": "AC50", "setting": "[6]", "value": "7.06 µM (active)"}, {"measurement": "AC50", "setting": "[7]", "value": "14.4 µM (active)"}]}, {"smiles": "CC(C)(C)[C@@H](O)[C@@H](Cc1ccc(Cl)cc1)n1cncn1", "values": [{"measurement": "AC50", "setting": "[1]", "value": "6.81 µM (active)"}, {"measurement": "AC50", "setting": "[8]", "value": "2.68 µM (active)"}, {"measurement": "AC50", "setting": "[2]", "value": "0.172 µM (active)"}, {"measurement": "AC50", "setting": "[3]", "value": "1.7 µM (active)"}, {"measurement": "AC50", "setting": "[5]", "value": "2.05 µM (active)"}, {"measurement": "AC50", "setting": "[9]", "value": "370 nM (active)"}, {"measurement": "AC50", "setting": "rat CYP3A1, gene 25642", "value": "3.44 µM (active)"}, {"measurement": "AC50", "setting": "[6]", "value": "4.88 µM (active)"}]}, {"smiles": "CCCCCCC(C)OC(=O)COc1nc(F)c(Cl)c(N)c1Cl", "note": "(configuration not stated)", "values": [{"measurement": "outcome", "setting": "[1]", "value": "inactive"}, {"measurement": "AC50", "setting": "[8]", "value": "7.6 µM (active)"}, {"measurement": "AC50", "setting": "[2]", "value": "4.62 µM (active)"}, {"measurement": "AC50", "setting": "[4]", "value": "3.29 µM (active)"}]}, {"smiles": "CC(C)(c1ccc(O)cc1)c1ccc(O)cc1", "values": [{"measurement": "AC50", "setting": "[1]", "value": "5.49 µM (active) [middle of 4 runs]"}, {"measurement": "AC50", "setting": "[3]", "value": "4.1 µM (active) [middle of 4 runs]"}, {"measurement": "AC50", "setting": "[5]", "value": "1.16 µM (active) [middle of 4 runs]"}, {"measurement": "AC50", "setting": "[9]", "value": "4.5 µM (active) [middle of 4 runs]"}, {"measurement": "AC50", "setting": "rat CYP3A1, gene 25642", "value": "9.88 µM (active)"}, {"measurement": "AC50", "setting": "[6]", "value": "8.05 µM (active)"}, {"measurement": "outcome", "setting": "[10]", "value": "inactive"}]}, {"smiles": "CCOC(=O)NCCOc1ccc(Oc2ccccc2)cc1", "values": [{"measurement": "AC50", "setting": "[1]", "value": "10 µM (active)"}, {"measurement": "AC50", "setting": "[2]", "value": "0.816 µM (active)"}, {"measurement": "AC50", "setting": "rat CYP3A1, gene 25642", "value": "5.62 µM (active)"}]}, {"smiles": "CCCN(CCC)c1c([N+](=O)[O-])cc(C(F)(F)F)c(N)c1[N+](=O)[O-]", "values": [{"measurement": "outcome", "setting": "[10]", "value": "inactive"}]}, {"smiles": "CCN(Cc1c(F)cccc1Cl)c1c([N+](=O)[O-])cc(C(F)(F)F)cc1[N+](=O)[O-]", "values": [{"measurement": "AC50", "setting": "[2]", "value": "10 µM (active)"}, {"measurement": "AC50", "setting": "rat CYP3A1, gene 25642", "value": "6.19 µM (active)"}, {"measurement": "AC50", "setting": "[6]", "value": "4.04 µM (active)"}]}, {"smiles": "O=C(Nc1ccc([N+](=O)[O-])cc1Cl)c1cc(Cl)ccc1O", "values": [{"measurement": "outcome", "setting": "[11]", "value": "inactive"}, {"measurement": "outcome", "setting": "Caspase-3 (Homo sapiens)", "value": "inactive"}, {"measurement": "outcome", "setting": "[12]", "value": "inactive"}]}, {"smiles": "CSC(=O)c1cccc2nnsc12", "values": [{"measurement": "AC50", "setting": "[2]", "value": "3.95 µM (active)"}, {"measurement": "AC50", "setting": "rat CYP3A1, gene 25642", "value": "4.28 µM (active)"}, {"measurement": "AC50", "setting": "[6]", "value": "1.79 µM (active)"}]}]}
